The list is not random: actives were taken first. Their share in the collection is about 4.5%.
NLRP3 yeast inh – NALP3 inflammasome inhibitors in reconstituted yeast, primary screen, luminescence, uHTS; AID 2825, 2010; 330,000 tested, 0.39% active; inhibition, % at 10 µM; Yeast reconstituted NLRP3/ASC/caspase-1, beta-gal luminescence, 24 h;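 active = inhibition of 50% or more; inactive = inhibition below 50%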;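 note: plate controls were induced DMSO wells for no effect and uninduced yeast grown without galactose for full effect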
SKKanGAS inh – S. pyogenes SKKanGAS growth inhibitors in kanamycin, primary screen, streptokinase expression inhibitor project, SKKanGAS strain, BacTiter-Glo luminescence. 6 h. inhibition, % at 7.5 µM. 300,000 tested, 1.3% active. AID 1662, 2009;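 active = mean replicate score, as percent of positive control median, at least 50; inconclusive = mean below 50 but one replicate at or above 50; inactive = mean and every replicate below 50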;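 note: strain carries kanamycin resistance gene driven by streptokinase promoter and grows in 40 µg/ml kanamycin; loss of luminescence reflects streptokinase promoter inhibition or plain growth inhibition; 0% = median of DMSO wells and 100% = positive control at its reference dose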
tim23-1 inh – growth inhibitors of tim23-1 mutant yeast, primary screen, luminescence, uHTS. S. cerevisiae tim23-1 growth, BacTiter-Glo luminescence, 24 h. inhibition, % at 20 µM. 330,000 tested, 1.3% active. AID 463212, 2010;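 active = growth inhibition of the mutant yeast at or above 50%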;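 note: temperature-sensitive mutant grown at 25 °C; plate controls were DMSO-treated mutant yeast for no effect and medium wells lacking yeast for full effect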
PfHsp90 set2 – growth inhibition of PfHsp90-expressing yeast, primary screen, antimalarial PfHsp90 inhibitor project, S. cerevisiae, BacTiter-Glo luminescence, single point, set 2; 310,000 tested, 0.32% active; BacTiter-Glo ATP, 48 h; yeast lacking PDR1 and PDR3 efflux regulators; inhibition, % at 9.4 µM;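 active = every replicate shows inhibition above about 80%, whatever the replicate mean, limit read from the data; inconclusive = mean inhibition reaches the set limit but some replicate falls short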;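 note: 0% = DMSO neutral controls and 100% = 20 µM radicicol positive controls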
tim10-1 inh – growth inhibitors of tim10-1 mutant yeast, primary screen, luminescence, uHTS. AID 463190, 2010. S. cerevisiae tim10-1 ts strain growth, BacTiter-Glo, 24 h. inhibition, % at 20 µM. 330,000 tested, 2.2% active;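 active = inhibition of at least 40%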;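 note: mutant grown at 25 °C; 0% = DMSO wells with yeast and 100% = wells holding no yeast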
TIM10 inh – growth inhibitors of isogenic TIM10 control yeast, primary screen, counter-screen for tim10-1 yeast inhibitor project, luminescence, uHTS; S. cerevisiae TIM10 strain growth, BacTiter-Glo luminescence, 24 h; inhibition, % at 10 µM; 330,000 tested, 1.4% active; AID 463195, 2010;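 active = inhibition of 40% or more at the single tested concentration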;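 note: wild-type TIM10 isogenic control strain grown at permissive 25 °C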
* marks the source's active call; other numbers are inactive results; ? = inconclusive; / = not tested or not shown.

SMILES | NLRP3 yeast inh | SKKanGAS inh | tim23-1 inh | PfHsp90 set2 | tim10-1 inh | TIM10 inh
CN(Cc1ccccn1)C(=O)CC1C(=O)NCCN1Cc1ccc(F)cc1Cl (stereo not given) | 8 | 0 | 7 | -18 | -2 | 14
Cc1ccc(S(=O)(=O)N2CCN(C(=O)COC(=O)c3cccc(Cl)c3)CC2)c(C)c1 | 20 | / | 28 | -20 | 27 | 11
O=C(/C=C/c1ccccc1)NC(NC(=S)Nc1cccc(Cl)c1)C(Cl)(Cl)Cl (stereo not given) | 6 | 101* | -8 | -17 | 2 | 5
Cc1cc(-c2c(C)[nH]n(-c3ccc(Cl)cc3)c2=O)n(-c2ccc(Cl)cc2)n1 | 15 | 101* | 19 | -2 | 13 | 14
Cc1cc(NC(=O)/C=C/c2ccccc2Cl)n(-c2nc3ccccc3[nH]2)n1 | 3 | 81* | 1 | -10 | 13 | 15
O=C(NC(=S)Nc1ccc(N2CCOCC2)c(Cl)c1)c1cncc(Br)c1 | 26 | 71* | 38 | 20 | 28 | -3
CCOC(=O)[C@@H]1[C@H]2COc3ccc(Br)cc3[C@@H]2N2C(=O)N(c3ccccc3)C(=O)[C@@]12C | 5 | 5 | 44 | 4 | 31 | 18
O=C(O)CSc1nnc(NC(=O)c2ccc3c(c2)OCO3)s1 | 9 | -14 | 16 | 18 | 26 | -1
COc1ccc(NS(=O)(=O)c2cccc(C(=O)NNC(=O)c3cccc(NC(C)=O)c3)c2)cc1 | -9 | 5 | 7 | 12 | 3 | -3
Cc1cccc(OCC(=O)Nc2ccc(C(=O)Nc3ccccc3C(=O)O)cc2)c1C | 8 | 58* | 7 | -5 | 3 | 8
COCC(C)n1c(SCC(=O)Nc2c(C)n(C)n(-c3ccccc3)c2=O)nc2ccccc2c1=O (stereo not given) | 9 | / | 8 | 14 | 9 | 5
CC[C@H]1OC(=O)[C@H](C)[C@@H](O[C@H]2C[C@@](C)(OC)[C@@H](O)[C@H](C)O2)[C@H](C)[C@@H](O[C@@H]2O[C@H](C)C[C@H](N(C)C)[C@H]2O)[C@](C)(O)C[C@@H](C)C(=O)[C@H](C)[C@@H](O)[C@]1(C)O | / | 102* | / | 0 | / | /
CCOC(=O)C1=C(N)N2C(=O)C(C)SC2=C(C(=O)OC)C1c1ccccc1OC (stereo not given) | 16 | / | -16 | 133* | 25 | -15
O=C(CSc1n[nH]c(-c2ccncc2)n1)Nc1ccccc1Cl | 7 | 8 | -3 | 8 | -1 | -6
COc1ccc(CC(=O)NC(=S)NNC(=O)COc2c(C)cccc2C)cc1 | 15 | 97* | -39 | -10 | -42 | -7
COC(=O)c1cc(-c2cccc(OC)c2)c2c(=O)[nH]c(=O)n(C)c2n1 | 15 | 62* | 12 | 17 | 26 | 0
Cc1ccc(C(=O)Nc2nnc(S(=O)(=O)N3CCN(c4ccc(F)cc4)CC3)s2)cc1 | -1 | 54* | 7 | 1 | -9 | -6
O=C(Nc1cccc(Cl)c1N1CCCC1)c1cc2ccccc2o1 | 20 | 73* | 5 | 11 | 10 | 1
Cn1c(NCc2ccco2)nc2c1c(=O)n(Cc1ccc(Cl)c(Cl)c1)c(=O)n2C | 16 | 59* | 6 | -9 | 12 | 32
COc1ccc(NC(=O)CC2CC3CCC2C3)cc1S(=O)(=O)N1CCOCC1 (stereo not given) | 18 | / | 10 | -22 | -7 | -12
CCOc1ccccc1-c1c2cc(O)c(=O)cc-2oc2cc(O)c(O)cc12 | / | / | / | 93* | / | /
S=C(NCCc1ccccc1)N/N=C/c1c(Cl)cccc1Cl | -10 | -1 | 13 | 15 | 11 | 33
Oc1ccc(/C=N/Nc2nc(N3CCCCCC3)nc(N3CCCCCC3)n2)c(O)c1 | 18 | 112* | 34 | 0 | 25 | 36
COC1CCCN(Cc2c(C(=O)N3CCN(C4CCCCC4)CC3)nc3ccccn23)C1 (stereo not given) | -13 | 33 | 16 | 21 | 12 | 18
O=C(Nc1ccc(Cl)cc1)N[C@@H]1c2c(ccc3ccccc23)OC[C@@H]1CO | 9 | 60* | -10 | -21 | -2 | 11
Cc1cccc2nc(COc3ccc4ccccc4c3Br)cn12 | 11 | 64* | 36 | -27 | 29 | 17
Cc1ccc2sc(NNC(=O)c3cc(-c4cccs4)nc4ccccc34)nc2c1C | / | 90* | / | / | / | /
c1ccc(CSC2=NNC(c3ccccn3)S2)cc1 (stereo not given) | 19 | 83* | 24 | 21 | 36 | 23
CCOCCCNC(=O)Cn1nc(Cc2ccncc2)c2ccccc2c1=O | 21 | -2 | 14 | -11 | -21 | 5

Screening results (PubChem)
